Experimental data from PubChem BioAssay (EPA / NIEHS).
Activity calls are given as the source filed them. The calls were made as follows: active = hit-call score of the fitted dose curve at least 0.9, where 1 is the maximum; inactive = score below 0.9.

Assays:
[1] = APR_HepG2_P-H2AX_72hr: Apredica 72-hour HepG2 Assay for H2AX Phosphorylation (AID 2282916); conditions: imaging, actives raise or lower the signal;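 also: phospho-histone H2A.x immunostain intensity per cell marking DNA damage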
Outline: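 HepG2; cpd 0.39–200 uM ×10 conc, duplicates; 0.5% DMSO; 72 hr. Fix 3.7% formaldehyde 30 min RT, 0.5% Triton X-100 10 min. Anti-phospho-H2A.x 1:200 + Hoechst 2 ug/mL, 60 min RT; ArrayScan imaging.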

[2] = APR_HepG2_MitoMembPot_72hr: Apredica 72-hour HepG2 Assay for Mitochondrial Membrane Potential (AID 2282917); conditions: imaging, actives raise or lower the signal
Outline: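 HepG2 cells exposed 72 h to compounds at 0.39–200 uM (0.5% v/v DMSO, duplicates); MitoTracker Red CMXRos 250 nM loaded 30 min before 3.7% formaldehyde fixation, imaged by HCS fluorescence. Bidirectional fit versus DMSO.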

[3] = APR_HepG2_MitoticArrest_72hr: Apredica 72-hour HepG2 Assay for Mitotic Arrest (AID 2282918); conditions: high-content imaging, actives raise or lower the signal
Outline: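 HepG2 cells were exposed for 72 hr to compound at 0.39–200 uM (10 concentrations, duplicate) in 0.5% v/v DMSO, fixed in 3.7% formaldehyde, immunostained for phospho-histone H3 with Hoechst 33342 and imaged by high-content fluorescence; bidirectional fits versus DMSO.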

[4] = APR_HepG2_MicrotubuleCSK_72hr: Apredica 72-hour HepG2 Assay for Microtubule CSK Stabilty (AID 2282919); conditions: HepG2 microtubule cytoskeleton, high-content imaging, actives raise or lower the signal
Outline: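 HepG2 human liver cells were dosed for 72 h at ten concentrations from 0.39 to 200 uM in duplicate (0.5% v/v DMSO final). Fixed, permeabilized cells were immunostained for alpha-tubulin (Cy5) with a Hoechst counterstain and imaged at 20x.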

[5] = APR_HepG2_P-H2AX_24hr: Apredica 24-hour HepG2 Assay for H2AX Phosphorylation (AID 2282920); conditions: high-content imaging, actives raise or lower the signal
Outline: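 HepG2 human liver cells were exposed for 24 hr to compounds at 0.39–200 uM in duplicate, with 0.5% v/v DMSO final. Fixed cells were immunostained for phospho-histone H2A.x plus Hoechst 33342, imaged by HCS fluorescence, and fitted bidirectionally against DMSO.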

[6] = APR_HepG2_StressKinase_72hr: Apredica 72-hour HepG2 Assay for Stress Kinase (AID 2282921); conditions: HepG2 stress kinase (phospho-c-Jun) imaging, actives raise or lower the signal
Outline: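 Dose 0.39–200 uM (10 pts, duplicate), 0.5% DMSO; 72 h; fix 3.7% formaldehyde 30 min RT; Triton permeabilize; anti-phospho-c-Jun/Cy3 + Hoechst 60 min RT; image 20x; fit gain/loss vs DMSO.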

[7] = APR_HepG2_StressKinase_24hr: Apredica 24-hour HepG2 Assay for Stress Kinase (AID 2282922); conditions: HepG2 stress kinase (phospho-c-Jun) imaging, actives raise or lower the signal
Outline: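 HepG2 cells exposed 24 hr to compound at 0.39–200 uM (10 concentrations, duplicate), 0.5% v/v DMSO final. Fixed in 3.7% formaldehyde, permeabilized with Triton X-100, immunolabeled for phospho-c-Jun with Hoechst 33342; HCS fluorescence imaging, bidirectional fit versus DMSO.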

[8] = APR_HepG2_MitoMass_72hr: Apredica 72-hour HepG2 Assay for Mitochondrial Mass (AID 2282924); conditions: high-content imaging, actives raise or lower the signal;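 also: MitoTracker Red CMXRos stain intensity per cell imaged as mitochondrial mass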
Outline: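 HepG2 cells were exposed for 72 hr to compounds at 0.39–200 uM (ten concentrations, duplicate, 0.5% v/v DMSO final). Live cells were stained with 250 nM MitoTracker Red CMXRos for 30 min, then fixed in 3.7% formaldehyde and imaged by HCS fluorescence.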

[9] = APR_HepG2_NuclearSize_72hr: Apredica 72-hour HepG2 Assay for Nuclear Size (AID 2282925); conditions: high-content imaging, actives raise or lower the signal
Outline: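 HepG2 cells were exposed to compounds at ten concentrations from 0.39 to 200 uM (duplicate, 0.5% DMSO final) for 72 hr. After fixation in 3.7% formaldehyde, nuclei were stained with Hoechst 33342 (2 ug/mL) and imaged at 20x.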

[10] = ATG_CRE_CIS: Attagene CIS-FACTORIAL HepG2 Assay for human cAMP Responsive Element (CRE) binding protein 3 (AID 2282926); conditions: HepG2 CRE cis-reporter, Attagene multiplexed mRNA; actives raise or lower the signal
Outline: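 HepG2 cells transiently transfected with a multiplexed reporter library (CRE-driven unit among them) were dosed for 24 h. Reporter mRNA was quantified by RT-PCR, fluorescent labelling, HpaI digestion and capillary electrophoresis, with bidirectional fitting against DMSO baseline.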

[11] = target: CCAAT/enhancer-binding protein beta (Homo sapiens) (UniProt P17676); test: ATG_C_EBP_CIS: Attagene CIS-FACTORIAL HepG2 Assay for human CCAAT/Enhancer Binding Protein (C/EBP) beta (AID 2282927); conditions: HepG2 Attagene cis-factorial transcription factor reporter; actives raise or lower the signal
Outline: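 Following a 24 h incubation with test chemical, transfected HepG2 cells yielded RNA whose reporter transcripts were quantified by RT-PCR and fluorescent capillary electrophoresis, with DMSO serving as baseline for bidirectional fitting.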

[12] = ATG_CMV_CIS: Attagene CIS-FACTORIAL HepG2 Assay for human CMV (Internal Marker) (AID 2282928); conditions: HepG2 CMV promoter reporter, transcription factor profiling; actives raise or lower the signal;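 also: endpoint acts as a background internal control marker rather than a target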
Outline: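 Cell system: HepG2, transiently transfected multiple reporter units under cis promoters. Exposure: 24 h. Detection: RT-PCR, FAM labeling, HpaI digestion, capillary electrophoresis. Analysis: bidirectional, DMSO baseline.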

[13] = ATG_DR4_LXR_CIS: Attagene CIS-FACTORIAL HepG2 Assay for human Liver X Receptor (LXR), DR4 submotif (AID 2282929); conditions: HepG2 Attagene DR4 cis-reporter, mRNA transcription; actives raise or lower the signal
Outline: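 Readout: reporter transcript fluorescence after RT-PCR and capillary electrophoresis, fitted bidirectionally against DMSO controls. Human HepG2 liver cells carried transiently transfected multiplexed reporter constructs; endogenous transcription factor activity measured 24 h post-dosing.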

[14] = target: Aryl hydrocarbon receptor (Homo sapiens) (UniProt P35869); test: ATG_Ahr_CIS: Attagene CIS-FACTORIAL HepG2 Assay for human Aryl Hydrocarbon Receptor (Ahr) (AID 2282930); conditions: HepG2 AhR cis-factorial reporter transcription; actives raise or lower the signal
Outline: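 Values derive from bidirectional fitting against DMSO negative control. Underlying signal: cis-element reporter mRNA in transiently transfected HepG2, harvested 24 h post-dose and measured by RT-PCR plus capillary electrophoresis.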

[15] = ATG_AP_1_CIS: Attagene CIS-FACTORIAL HepG2 Assay for human Activator Protein 1 (AP-1) (AID 2282931); conditions: HepG2 Attagene cis-factorial AP-1 reporter mRNA; actives raise or lower the signal
Outline: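 Reporter transcripts were measured 24 h after dosing by RT-PCR and capillary electrophoresis of fluorescent fragments. Cells: HepG2 carrying transfected cis-regulated reporter constructs reading endogenous factor activity. Gain or loss fitted against DMSO.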

[16] = ATG_AP_2_CIS: Attagene CIS-FACTORIAL HepG2 Assay for human Activator Protein 2 (AP-2) (AID 2282932); conditions: HepG2 AP-2 cis-reporter, Attagene transcription factor profiling; actives raise or lower the signal
Outline: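 Bidirectional curve fitting against DMSO was applied to reporter mRNA signals from HepG2 cells 24 h after dosing. Cis-promoter reporter units, transiently transfected, were read by RT-PCR plus capillary electrophoresis.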

[17] = ATG_BRE_CIS: Attagene CIS-FACTORIAL HepG2 Assay for human Bone Morphogenetic Protein (BMP) Response Element (BRE) (AID 2282933); conditions: HepG2 BMP response element reporter, Attagene transcription factor profiling; actives raise or lower the signal
Outline: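 Endogenous transcription factor activity read in transiently transfected HepG2 cells after 24 h chemical exposure. Bidirectional curve fitting against DMSO; readout is reporter transcript level by RT-PCR with capillary electrophoresis of labelled products.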

[18] = target: Retinoic acid receptor alpha (Homo sapiens) (UniProt P10276); test: ATG_DR5_RAR_CIS: Attagene CIS-FACTORIAL HepG2 Assay for human Retinoic Acid Receptor Alpha (RARE), DR5 submotif (AID 2282934); conditions: HepG2 Attagene cis-factorial RARE DR5 reporter, mRNA; actives raise or lower the signal;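 as to AC50: reporter responds to endogenous RAR alpha beta and gamma in HepG2 not RARA alone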
Outline: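 Endpoint fitted in both directions relative to DMSO as negative control. It reflects DR5 cis-element reporter mRNA induction in transiently transfected HepG2 cells, measured 24 h after dosing through RT-PCR and fluorescent capillary electrophoresis.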

[19] = target: Transcription factor E2F1 (Homo sapiens) (UniProt Q01094); test: ATG_E2F_CIS: Attagene CIS-FACTORIAL HepG2 Assay for human E2F Transcription Factor 1 (AID 2282935); conditions: HepG2 Attagene cis-reporter, E2F reporter RNA transcripts; actives raise or lower the signal
Outline: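 Multiplexed cis-reporter assay: HepG2, transient transfection, 24 h dosing, mRNA quantitation by labeled RT-PCR and CE.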

[20] = APR_HepG2_p53Act_72hr: Apredica 72-hour HepG2 Assay for p53 Activation (AID 2282923); conditions: high-content imaging, actives raise or lower the signal;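 also: average cellular p53 protein immunofluorescence intensity in HepG2 cells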
Outline: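 10-pt conc. 0.39–200 uM, duplicate, 0.5% DMSO; 72 hr exposure; 3.7% formaldehyde fix, 0.5% Triton perm; sheep anti-p53/Cy5 + Hoechst; ArrayScan 20x, 6 images/well; gain/loss fit vs DMSO.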

Measured: AC50

CCAAT/enhancer-binding protein beta (Homo sapiens), sequence (P17676 whole entry, looked up): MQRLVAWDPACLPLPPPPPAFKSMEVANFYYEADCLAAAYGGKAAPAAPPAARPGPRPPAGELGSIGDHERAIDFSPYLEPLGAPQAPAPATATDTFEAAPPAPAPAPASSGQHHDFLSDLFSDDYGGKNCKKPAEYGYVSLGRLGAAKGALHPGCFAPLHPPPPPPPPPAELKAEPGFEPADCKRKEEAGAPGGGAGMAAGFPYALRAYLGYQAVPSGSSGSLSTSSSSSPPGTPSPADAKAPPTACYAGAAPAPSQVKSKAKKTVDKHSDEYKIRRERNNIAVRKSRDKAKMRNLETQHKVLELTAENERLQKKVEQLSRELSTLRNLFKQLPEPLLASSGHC
Transcription factor E2F1 (Homo sapiens), sequence (Q01094 whole entry, looked up): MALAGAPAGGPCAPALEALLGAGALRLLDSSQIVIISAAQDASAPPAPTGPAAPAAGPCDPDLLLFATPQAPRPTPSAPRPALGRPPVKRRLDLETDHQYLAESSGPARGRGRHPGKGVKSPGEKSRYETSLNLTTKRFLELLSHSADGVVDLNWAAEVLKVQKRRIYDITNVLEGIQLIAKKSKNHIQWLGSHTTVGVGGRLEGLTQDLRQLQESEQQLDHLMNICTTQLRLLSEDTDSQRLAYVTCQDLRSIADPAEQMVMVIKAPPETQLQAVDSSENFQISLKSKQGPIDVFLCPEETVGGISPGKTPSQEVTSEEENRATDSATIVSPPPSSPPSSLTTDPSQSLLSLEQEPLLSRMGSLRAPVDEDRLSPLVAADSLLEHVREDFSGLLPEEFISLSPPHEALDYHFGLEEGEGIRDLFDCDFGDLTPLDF
Aryl hydrocarbon receptor (Homo sapiens), sequence (P35869 whole entry, looked up): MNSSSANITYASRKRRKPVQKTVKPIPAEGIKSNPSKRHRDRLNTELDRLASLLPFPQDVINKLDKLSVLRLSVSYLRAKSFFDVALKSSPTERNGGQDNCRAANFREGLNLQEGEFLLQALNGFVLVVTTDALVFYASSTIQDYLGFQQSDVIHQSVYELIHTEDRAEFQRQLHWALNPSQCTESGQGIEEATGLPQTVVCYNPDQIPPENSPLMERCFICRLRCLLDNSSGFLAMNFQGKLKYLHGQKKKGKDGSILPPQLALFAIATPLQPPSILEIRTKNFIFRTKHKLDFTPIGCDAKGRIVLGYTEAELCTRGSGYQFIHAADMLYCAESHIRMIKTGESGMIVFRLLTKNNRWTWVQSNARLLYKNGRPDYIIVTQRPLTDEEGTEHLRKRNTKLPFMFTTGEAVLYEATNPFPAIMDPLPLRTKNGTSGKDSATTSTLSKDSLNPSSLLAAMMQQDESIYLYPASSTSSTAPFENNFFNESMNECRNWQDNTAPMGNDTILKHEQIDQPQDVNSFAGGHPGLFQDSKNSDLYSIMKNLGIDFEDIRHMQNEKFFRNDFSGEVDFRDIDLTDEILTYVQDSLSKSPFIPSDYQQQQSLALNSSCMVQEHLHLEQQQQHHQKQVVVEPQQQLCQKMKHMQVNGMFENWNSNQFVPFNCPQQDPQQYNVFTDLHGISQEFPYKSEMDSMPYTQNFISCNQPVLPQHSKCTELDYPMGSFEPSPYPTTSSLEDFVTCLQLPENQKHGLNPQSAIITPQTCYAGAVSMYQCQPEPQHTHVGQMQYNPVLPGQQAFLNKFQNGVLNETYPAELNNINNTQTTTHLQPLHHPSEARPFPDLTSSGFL
Retinoic acid receptor alpha (Homo sapiens), sequence (P10276 whole entry, looked up): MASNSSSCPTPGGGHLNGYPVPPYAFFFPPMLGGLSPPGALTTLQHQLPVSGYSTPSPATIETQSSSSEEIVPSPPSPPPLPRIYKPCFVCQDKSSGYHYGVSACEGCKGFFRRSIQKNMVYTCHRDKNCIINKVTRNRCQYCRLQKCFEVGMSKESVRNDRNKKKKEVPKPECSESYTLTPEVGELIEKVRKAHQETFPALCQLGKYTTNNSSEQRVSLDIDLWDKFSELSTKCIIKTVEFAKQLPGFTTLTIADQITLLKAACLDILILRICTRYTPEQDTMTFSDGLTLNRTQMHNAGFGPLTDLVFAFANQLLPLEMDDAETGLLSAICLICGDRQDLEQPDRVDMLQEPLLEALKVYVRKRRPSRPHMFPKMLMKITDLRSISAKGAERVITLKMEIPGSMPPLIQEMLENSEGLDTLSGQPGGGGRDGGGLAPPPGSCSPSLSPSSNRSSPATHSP

CCC(C)Nc1c([N+](=O)[O-])cc(C(C)(C)C)cc1[N+](=O)[O-] (stereo not drawn)
inactive: [1] | [2] | [3] | [5] | [6] | [7] | [8] | [9] | [11] | [14] | [16] | [17] | [19]
active: [4] 57.8 µM | [10] 7.44 µM | [12] 24.1 µM | [13] 36.4 µM | [15] 43.3 µM | [18] 6.5 µM

Clc1ccccc1-c1nnc(-c2ccccc2Cl)nn1
active: [1] 46.4 µM | [4] 12.8 µM
inactive: [2] | [3] | [5] | [6] | [7] | [8] | [9] | [10] | [11] | [12] | [13] | [14] | [15] | [16] | [18] | [19]

CCS(=O)(=O)c1cccnc1S(=O)(=O)NC(=O)Nc1nc(OC)cc(OC)n1
inactive: [1] | [2] | [3] | [4] | [5] | [6] | [7] | [20] | [8] | [9] | [10] | [11] | [12] | [13] | [14] | [15] | [16] | [18] | [19]

C#CCN1C(=O)COc2cc(F)c(N3C(=O)C4=C(CCCC4)C3=O)cc21
active: [10] 22.4 µM
inactive: [1] | [2] | [3] | [4] | [5] | [6] | [7] | [8] | [9] | [11] | [12] | [13] | [14] | [15] | [16] | [18] | [19]

COC(=O)c1ccccc1CS(=O)(=O)NC(=O)Nc1nc(OC)cc(OC)n1
inactive: [1] | [2] | [3] | [4] | [5] | [6] | [7] | [20] | [8] | [9] | [10] | [11] | [12] | [13] | [14] | [15] | [16] | [18] | [19]
